According to PubChem BioAssay AID1159580 (chemical genetic matrix, 2015):
The whole screen tested about 5,500 compounds, of which about 2,000 (36%) were called active. Another 18% or so got no clear call; they are omitted. Cut-off read from the data, not from the text of the source: active = normalized growth mostly below about 0.91 (no sharp cut-off); inconclusive = no clear call, values can overlap the other calls; inactive = mostly above about 0.92. Some of the results follow.

Assay: chemical genetic growth profiling, strain panel (AID 1159580);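 note: tested at 20 µM; growth read once vehicle control cultures reached saturation at 30 °C; 1 = growth at the plate median or of vehicle wells; lower values mean less growth of the strain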
Settings: S. cerevisiae deletion strains, growth OD

Measured: normalized growth

C[N+](C)(C)CCOC(=O)CCC(=O)OCC[N+](C)(C)C
inactive: locus YAL040C, strain CLN3, active compounds read low 0.988 | locus YCL061C, strain MRC1 (second series), active compounds read low 1.01 | locus YDR150W, strain NUM1, active compounds read low 1.02 | locus YDR363W, strain ESC2, active compounds read low 1.01 | locus YER002W, strain NOP16, active compounds read low 1.01 | locus YGR229C, strain SMI1, active compounds read low 1.04 | locus YJR075W, strain HOC1, active compounds read low 0.992 | locus YMR263W, strain SAP30, active compounds read low 1 | locus YMR307W, strain GAS1, active compounds read low 1.03 | locus YNL153C, strain GIM3, active compounds read low 1.03 | locus YNL175C, strain NOP13, active compounds read low 1.01 | locus YNL197C, strain WHI3, active compounds read low 1.02 | locus YNL224C, strain SQS1, active compounds read low 1.01 | locus YNL322C, strain KRE1, active compounds read low 0.992 | locus YOR083W, strain WHI5 (second series), active compounds read low 1.02 | locus YPL241C, strain CIN2, active compounds read low 0.987
